In PubChem BioAssay (NCI):
Compounds without any hit were thinned out: in the full panel of roughly 79,000, 15% have a hit. Calls of active or inactive are those of the source. Rule as the data show it: active = growth inhibition above about 70%; inactive = the rest.

Columns and labels:
[1] = NCI Yeast Anticancer Drug Screen. Data for the rad52 strain (AID 147);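 also: 0% = growth of vehicle-treated control cultures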; details: S. cerevisiae rad52 mutant growth inhibition, stronger effect = higher value
Summary of the method: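 Here a repair-compromised yeast strain receives each compound; its growth is then quantified and normalised to vehicle-only controls.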

[2] = NCI Yeast Anticancer Drug Screen. Data for the wt1 strain (AID 149);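 also: 0% = growth of vehicle-treated wt1 cultures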; details: S. cerevisiae wt1 strain (SPY 50644) growth inhibition, stronger effect = higher value
Summary of the method: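 Measured: growth of wt1 yeast under compound versus vehicle treatment, reported as inhibition.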

[3] = NCI Yeast Anticancer Drug Screen. Data for the rad50EPP+ strain (AID 151);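 also: 0% = growth of vehicle-treated control cultures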; details: S. cerevisiae rad50 mutant strain, stronger effect = higher value
Summary of the method: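 Read-out is yeast growth inhibition relative to vehicle; cells used were the rad50EPP+ strain.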

[4] = NCI Yeast Anticancer Drug Screen. Data for the mgt1 strain (AID 153); details: S. cerevisiae mgt1 mutant growth inhibition, stronger effect = higher value
Summary of the method: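 Measured: inhibition of mgt1 yeast growth by compound, normalized to vehicle-treated cultures.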

[5] = NCI Yeast Anticancer Drug Screen. Data for the rad50 strain (AID 155);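 also: 0% = growth of vehicle-only cultures of the same strain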; details: S. cerevisiae rad50 strain growth inhibition, stronger effect = higher value
Summary of the method: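 Growth of the mutant yeast was measured after compound exposure and referenced to vehicle-treated cultures.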

[6] = NCI Yeast Anticancer Drug Screen. Data for the mec2-1 strain (AID 157); details: S. cerevisiae mec2-1 strain, stronger effect = higher value
Summary of the method: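 Using mec2-1 yeast: add compound, measure growth, express inhibition versus vehicle-treated cultures.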

[7] = NCI Yeast Anticancer Drug Screen. Data for the rad14 strain (AID 159);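 also: 0% = growth of vehicle-treated control cultures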; details: S. cerevisiae rad14 strain growth inhibition, stronger effect = higher value
Summary of the method: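 Here, inhibition of yeast growth was measured after compound exposure, using a strain with a genetic defect in DNA damage repair and vehicle-treated cultures as the reference.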

[8] = NCI Yeast Anticancer Drug Screen. Data for the sgs1 mgt1 strain (AID 161);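 also: 0% = growth of cultures given vehicle only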; details: S. cerevisiae sgs1 mgt1 strain, stronger effect = higher value
Summary of the method: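 This yeast growth screen uses a strain with defined DNA-repair lesions; compound-treated growth is compared with vehicle-treated growth.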

[9] = NCI Yeast Anticancer Drug Screen. Data for the CLN2oe strain (AID 163);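 also: 0% = growth of vehicle-only control cultures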; details: S. cerevisiae CLN2oe strain, stronger effect = higher value
Summary of the method: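 Whole-cell yeast growth assay. A strain engineered for altered cell-cycle control received compound, and inhibition relative to vehicle-treated cultures was recorded.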

[10] = NCI Yeast Anticancer Drug Screen. Data for the cln2 rad14 strain (AID 165);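 also: 0% = growth equal to vehicle treated cultures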; details: S. cerevisiae cln2 rad14 strain, stronger effect = higher value
Summary of the method: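 Yeast strain cln2 rad14, bearing defects in cell cycle control and DNA repair, serves as the test system; values reflect growth inhibition compared with vehicle.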

[11] = NCI Yeast Anticancer Drug Screen. Data for the bub3 strain (AID 167); details: S. cerevisiae bub3 mutant strain, stronger effect = higher value
Summary of the method: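 Whole-cell yeast assay. The mutant strain was incubated with compounds, and growth inhibition was determined by comparison with vehicle-treated cells.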

[12] = NCI Yeast Anticancer Drug Screen. Data for the wt2 strain (AID 169);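 also: 0% = growth of vehicle-treated yeast cultures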; details: S. cerevisiae wt2 strain growth inhibition, stronger effect = higher value
Summary of the method: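 Treated yeast vs. vehicle-treated yeast: growth inhibition determined.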

[13] = NCI Yeast Anticancer Drug Screen. Data for the mlh1 strain (AID 171);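 also: 0% = growth of vehicle-treated control cultures of the same strain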; details: S. cerevisiae mlh1 strain growth inhibition, stronger effect = higher value
Summary of the method: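 A yeast strain with a defined genetic lesion serves as the test organism. Cultures receive compound or vehicle, and growth is measured.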

[14] = NCI Yeast Anticancer Drug Screen. Data for the sgs1 strain (AID 173);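 also: 0% = growth of vehicle-only control cultures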; details: S. cerevisiae sgs1 mutant, stronger effect = higher value
Summary of the method: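 A genetically defined yeast mutant is incubated with the test compound, and its growth is compared to that of the same strain given vehicle.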

[15] = NCI Yeast Anticancer Drug Screen. Data for the mlh1 rad18 strain (AID 175); details: S. cerevisiae mlh1 rad18 strain growth inhibition, stronger effect = higher value
Summary of the method: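 Steps: expose repair-defective yeast to compound; measure growth; express inhibition against vehicle-treated controls.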

[16] = NCI Yeast Anticancer Drug Screen. Data for the rad18 strain (AID 177); details: S. cerevisiae rad18 mutant growth inhibition, stronger effect = higher value
Summary of the method: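 Measured value is growth inhibition of a yeast strain bearing a DNA repair alteration, referenced to vehicle-treated cells.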

[17] = at 5.0 µM (retest, dose inferred, filed as 0.5)
[18] = at 50.0 µM (retest, dose inferred, filed as 5.0)

Measured: growth inhibition

Clc1ccc(/C(=C\c2ccccc2)Cn2ccnc2)cc1
active: [1]; at 33.0 µM 86% | [1]; at 100.0 µM 76% | [3]; at 11.0 µM 92% | [3]; at 33.0 µM 95% | [3]; at 100.0 µM 96% | [4]; at 33.0 µM 71% | [4]; at 100.0 µM 87% | [5]; at 33.0 µM 84% | [5]; [18] 92% | [5]; at 50.0 µM 79% | [5]; at 100.0 µM 85% | [6]; [18] 88% | [6]; at 50.0 µM 82.3% | [7]; at 33.0 µM 81% | [7]; at 100.0 µM 80% | [8]; [18] 95% | [8]; at 50.0 µM 79.7% | [9]; at 33.0 µM 75% | [9]; at 100.0 µM 74% | [10]; [18] 92% | [10]; at 50.0 µM 73.2% | [11]; at 33.0 µM 72% | [11]; [18] 97% | [11]; at 50.0 µM 88.2% | [11]; at 100.0 µM 89% | [12]; at 100.0 µM 77% | [13]; at 100.0 µM 74% | [14]; at 33.0 µM 90% | [14]; at 100.0 µM 83% | [15]; [18] 94% | [15]; at 50.0 µM 78.6% | [16]; at 11.0 µM 81% | [16]; at 33.0 µM 93% | [16]; at 100.0 µM 92%
inactive: [1]; at 1.2 µM 18% | [1]; at 3.7 µM 34% | [1]; at 11.0 µM 53% | [2]; at 1.2 µM 9% | [2]; at 3.7 µM 12% | [2]; at 11.0 µM 28% | [2]; at 33.0 µM 20% | [2]; at 100.0 µM 39% | [3]; at 1.2 µM 26% | [3]; at 3.7 µM 54% | [4]; at 1.2 µM 14% | [4]; at 3.7 µM 22% | [4]; at 11.0 µM 60% | [5]; at 1.2 µM 22% | [5]; at 3.7 µM 34% | [5]; [17] 52% | [5]; at 11.0 µM 54% | [6]; at 1.2 µM 11% | [6]; at 3.7 µM 21% | [6]; [17] -14% | [6]; at 11.0 µM 37% | [6]; at 33.0 µM 54% | [6]; at 100.0 µM 67% | [7]; at 1.2 µM 38% | [7]; at 3.7 µM 51% | [7]; at 11.0 µM 68% | [8]; [17] 30% | [9]; at 1.2 µM 11% | [9]; at 3.7 µM 21% | [9]; at 11.0 µM 48% | [10]; [17] 26% | [11]; at 1.2 µM 10% | [11]; at 3.7 µM 32% | [11]; [17] 51% | [11]; at 11.0 µM 44% | [12]; at 1.2 µM 20% | [12]; at 3.7 µM 29% | [12]; at 11.0 µM 46% | [12]; at 33.0 µM 54% | [13]; at 1.2 µM 5% | [13]; at 3.7 µM 19% | [13]; at 11.0 µM 39% | [13]; at 33.0 µM 51% | [14]; at 1.2 µM 44% | [14]; at 3.7 µM 54% | [14]; at 11.0 µM 69% | [15]; [17] 42% | [16]; at 1.2 µM 46% | [16]; at 3.7 µM 64%

O=[N+]([O-])c1cc(Cl)ccc1S(=O)(=O)c1ccc(Cl)cc1[N+](=O)[O-]
inactive: [1]; at 1.2 µM -25% | [1]; at 3.7 µM -8% | [1]; at 11.0 µM 40% | [2]; at 1.2 µM -13% | [2]; at 3.7 µM -19% | [2]; at 11.0 µM 0% | [3]; at 1.2 µM -6% | [3]; at 3.7 µM 20% | [3]; at 11.0 µM 55% | [3]; at 100.0 µM 64% | [4]; at 1.2 µM -29% | [4]; at 3.7 µM -27% | [4]; at 11.0 µM 0% | [5]; at 1.2 µM -31% | [5]; at 3.7 µM -21% | [5]; [17] 14% | [5]; at 11.0 µM 41% | [6]; at 1.2 µM -12% | [6]; at 3.7 µM 10% | [6]; [17] 4% | [6]; at 11.0 µM 20% | [7]; at 1.2 µM -15% | [7]; at 3.7 µM -11% | [7]; at 11.0 µM 25% | [8]; [17] 16% | [9]; at 1.2 µM -2% | [9]; at 3.7 µM -4% | [9]; at 11.0 µM 9% | [10]; [17] 13% | [11]; at 1.2 µM -21% | [11]; at 3.7 µM 7% | [12]; at 1.2 µM 0% | [12]; at 3.7 µM 4% | [12]; at 11.0 µM 21% | [13]; at 1.2 µM -3% | [13]; at 3.7 µM 3% | [13]; at 11.0 µM 44% | [14]; at 1.2 µM -3% | [14]; at 3.7 µM 13% | [14]; at 11.0 µM 35% | [15]; [17] 25% | [16]; at 1.2 µM 8% | [16]; at 3.7 µM 9% | [16]; at 11.0 µM 63%
active: [1]; at 33.0 µM 86% | [1]; at 100.0 µM 78% | [2]; at 33.0 µM 85% | [2]; at 100.0 µM 78% | [3]; at 33.0 µM 72% | [4]; at 33.0 µM 84% | [4]; at 100.0 µM 78% | [5]; at 33.0 µM 90% | [5]; [18] 92% | [5]; at 50.0 µM 76.8% | [5]; at 100.0 µM 81% | [6]; at 33.0 µM 89% | [6]; [18] 93% | [6]; at 50.0 µM 83% | [6]; at 100.0 µM 84% | [7]; at 33.0 µM 88% | [7]; at 100.0 µM 81% | [8]; [18] 91% | [8]; at 50.0 µM 84.3% | [9]; at 33.0 µM 82% | [9]; at 100.0 µM 79% | [10]; [18] 91% | [10]; at 50.0 µM 79.9% | [11]; [17] 73% | [11]; at 11.0 µM 80% | [11]; at 33.0 µM 93% | [11]; [18] 94% | [11]; at 50.0 µM 83.7% | [11]; at 100.0 µM 90% | [12]; at 33.0 µM 88% | [12]; at 100.0 µM 84% | [13]; at 33.0 µM 85% | [13]; at 100.0 µM 80% | [14]; at 33.0 µM 91% | [14]; at 100.0 µM 84% | [15]; [18] 91% | [15]; at 50.0 µM 80.8% | [16]; at 33.0 µM 91% | [16]; at 100.0 µM 87%
